Screening results (PubChem BioAssay)
An excerpt weighted towards active compounds, which were near 2.4% of everything screened.
CHT inh = inhibits the human high affinity choline transporter; 0.86% of 310,000 active; B-score at 10 µM; CHT-expressing cells, membrane potential dye, choline response; stronger effect = lower value; AID 488975;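 active = B-score over 3 SD under the library average, and starting fluorescence ratio not unusually high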;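 also: choline stimulus applied at its EC90 after an EC20 pre-addition; B-score computed on integrated fluorescence ratio after choline addition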
TMEM16A inh = inhibitors of mouse TMEM16A calcium-activated chloride channel; Q8BHY3; HEK293 TMEM16A/YFP iodide influx fluorescence, ionomycin; normalized B-score (activity score, 25-100; higher = stronger inhibition) at 10 µM; 1.2% of 310,000 active;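 active = ratio plate-corrected score three or more library SD toward inhibition, starting fluorescence score within five deviations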;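 also: score derived from kinetic fluorescence span divided by baseline fluorescence per well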
CHT PAM = allosteric activators of human choline transporter CHT; CHT-expressing cells, membrane potential dye, choline EC20; stronger effect = higher value; LV-AA mutant CHT in HEK293 cells; B-score at 10 µM; AID 488977; 0.49% of 310,000 active;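 active = initial fluorescence not abnormally high and integrated response B-score, plate-corrected, over 3 SD above library mean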
ANO1 activ = activates or potentiates the mouse TMEM16A chloride channel. Q8BHY3. B-score at 10 µM. 0.3% of 340,000 active. HEK293 TMEM16A/YFP-H148Q/I152L, iodide quench fluorescence; stronger effect = lower value;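 active = fluorescence-ratio B-score plate-corrected deviation score at least 3 library SD below zero, with starting fluorescence score within 5 deviations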;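 also: channel opened by trigger with iodide after compound preincubation; score built on the fluorescence ratio of max minus min over baseline; more negative score means more quench and so TMEM16A activation or potentiation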
TMEM16A reconf = re-confirmation of mouse TMEM16A chloride channel inhibitors; inhibition, % at 10 µM; shares compounds with TMEM16A inh; HEK293 TMEM16A/YFP-H148Q, iodide quench fluorescence; ionomycin added to raise cell calcium; 39% of 2,300 active;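 active = mean duplicate percent inhibition, scaled so buffer wells are 0 and the reference blocker 100, over three buffer SD above buffer mean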
TMEM16A Ca cntr = counter-screen for TMEM16A inhibitors: effect on calcium mobilization | shares compounds with TMEM16A inh | TMEM16A/YFP HEK293, Fluo4 calcium mobilization | calcium response (% of ionomycin), % at 10 µM | 2% of 2,300 active | AID 652231;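 active = duplicate-averaged calcium signal over 20% of the ionomycin maximum, relative to buffer baseline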;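 also: each well's signal is peak minus trough fluorescence divided by its pre-addition baseline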
YFP-HEK293 quench = counter-screen for TMEM16A inhibitors: effect in parental YFP-HEK293 cells. shares compounds with TMEM16A inh. YFP ratio F(max-min)/F0 at 10 µM. iodide YFP quench, ionomycin. 2,300 tested, under 10 active;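 active = yellow fluorescent protein signal ratio exceeding the buffer control mean by over 5 SD of those controls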;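 also: ratio is mean of duplicate wells from kinetic YFP trace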
ClC-1 rat inh = rat ClC-1 inhibition, TMEM16A specificity screen; shares compounds with TMEM16A inh; CHO ClC-1-YFP, iodide influx fluorescence quench; iodide control reads 0, buffer control 100; ratio percent, % at 10 µM; 2,300 tested, under 10 active;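 active = duplicate-mean ratio percent above the mean of iodide-only control wells, which defines zero, plus 5 of their SD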;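 also: higher percent means stronger block of ClC-1 iodide influx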
Numbers stand for hits; n = inactive; x = not tested or not shown.

SMILES	CHT inh	TMEM16A inh	CHT PAM	ANO1 activ	TMEM16A reconf	TMEM16A Ca cntr	YFP-HEK293 quench	ClC-1 rat inh
O=C1CC(N2CCN(c3nc4ccccc4s3)CC2)C(=O)N1Cc1cccs1 (configuration not stated)	n	100	n	n	30%	n	n	n
O=C(NCC1CCCO1)c1cccc(S(=O)(=O)Nc2ccc(SC(F)F)cc2)c1 (configuration not stated)	x	x	x	n	x	x	x	x
CCNC(=S)NNC(=O)c1cc(-c2cccc(OCC)c2)nc2ccccc12	n	25	n	n	n	n	n	n
Cn1c(NN)nc2sc3c(c2c1=O)CC(C)(C)OC3	n	n	n	n	x	x	x	x
CCCCn1nc(-c2ccccc2)c2nc3ccccc3nc21	n	n	n	x	x	x	x	x
Cc1oc(-c2ccc(Cl)cc2)nc1CN1CCC(C(=O)NCCCN2CCOCC2)CC1	n	n	n	n	x	x	x	x
Cc1ccc(-n2nc(C)cc2Nc2ncc(Cl)cc2Cl)cc1	n	n	n	n	x	x	x	x
CC(Sc1nc2ccccc2s1)C(=O)c1c(N)n(C)c(=O)n(C)c1=O (configuration not stated)	n	100	n	n	n	n	n	n
CC(C)C(=O)c1cc2c(cc1NC(=O)c1ccccc1)OCCO2	n	100	n	n	n	n	n	n
O=C(CCl)Nc1ncc(S(=O)(=O)c2ccc([N+](=O)[O-])cc2)s1	x	x	x	n	x	x	x	x
NC(=O)c1cc(S(=O)(=O)NCCc2ccc(Cl)cc2)cs1	n	n	n	n	x	x	x	x
CCOc1ccc(CN2CCC(n3nccc3NC(=O)CCCc3ccccc3)CC2)cc1	n	25	n	n	n	n	n	n
CC(NC(=O)NC12CC3CC(CC(C3)C1)C2)c1ccc2c(c1)OCO2 (configuration not stated)	n	n	n	n	x	x	x	x
S=C(NCC1CCCO1)N1CCN(c2nc(-c3ccccc3)cs2)CC1 (configuration not stated)	n	25	n	n	18%	n	n	n
CC(Sc1nc(-c2ccccc2)cc(C(F)(F)F)n1)C(=O)N1CCCCC1 (configuration not stated)	n	n	n	n	x	x	x	x
COC(=O)c1ccc(COC(=O)CNC(=O)C2CCCCC2)cc1	x	x	x	n	x	x	x	x
COc1ccc(/C=C/C(=O)NCc2nc3ccccc3[nH]2)cc1OC	n	n	n	n	x	x	x	x
CC(Oc1cccc(Cl)c1)C(=O)Nc1ccc(N2CCOCC2)cc1N1CCOCC1 (configuration not stated)	n	25	n	n	n	n	n	n
COC(=O)c1ccc(NC(=S)NCC2CC2)cc1	n	n	n	n	x	x	x	x
COc1cc2c3c(c1OC)C1(C=CC(=O)C=C1)CC3N(C(C)=O)CC2 (configuration not stated)	n	n	n	n	x	x	x	x
CC(C)(C)C1=Nn2c(nnc2-c2ccccn2)SC1	n	n	n	n	n	n	n	n
COc1ccc(CCNc2cc(N3CCN(C(=O)c4ccccc4F)CC3)ccc2[N+](=O)[O-])cc1OC	n	25	n	n	42.5%	n	n	n
CCCCOc1ccccc1Cn1c(=O)oc2ccc(C)cc21	n	100	n	n	n	n	n	n
COc1ccccc1Cc1nc(-c2cccnc2)no1	n	n	n	n	x	x	x	x
CCCCCCc1c(C)nc(-n2[nH]c(C)c(CCO)c2=O)[nH]c1=O	n	n	n	n	x	x	x	x
SMILES	CHT inh	TMEM16A inh	CHT PAM	ANO1 activ	TMEM16A reconf	TMEM16A Ca cntr	YFP-HEK293 quench	ClC-1 rat inh
O=C(N/N=C/c1cn(-c2ccccc2)nc1-c1cccs1)c1ccc(Cl)cc1	n	n	n	n	x	x	x	x
CCCC1(C(=O)O)NC(c2ccccc2O)C2C(=O)N(Cc3ccccc3)C(=O)C21 (configuration not stated)	n	100	n	n	n	n	n	n
CC1=CC(C)C(C(=O)O)C(C(=O)O)C1 (configuration not stated)	n	100	n	n	n	n	n	n
CCC(C)Nc1nc(-c2cccc(OC)c2O)nc2ccccc12 (configuration not stated)	n	100	n	n	28%	n	n	n
CCCc1ccc(Oc2c(-c3ccc(O)c(C)c3O)n[nH]c2C)cc1	n	100	n	n	n	n	n	n
O=C(Nc1ccn(-c2ccccc2)n1)c1ccc(S(=O)(=O)N2CCCCCC2)cc1	n	25	n	n	n	n	n	n
CCOC(=O)Cc1csc(NC(=O)c2ccncc2)n1	n	100	n	n	19%	n	n	n
CC1CN(C(=O)COC(=O)c2ccc(Cl)c(S(=O)(=O)N3CCCCC3)c2)CC(C)O1 (configuration not stated)	n	n	n	n	x	x	x	x
CC1=CC(C)(C)N(S(=O)(=O)c2ccc(C)cc2)c2ccc(C)cc21	n	25	n	n	n	n	n	n
COc1cc2c(cc1OC)[C@H](C)N(C(=O)COc1ccccc1)CC2	n	n	n	n	x	x	x	x
O=C(Nc1cccnc1)c1ccc(Cl)c(S(=O)(=O)N2CCCCCC2)c1	n	25	n	n	29.5%	n	n	n
Nc1cc(S(=O)(=O)N2CCCCC2)ccc1Oc1ccccc1	n	25	n	n	16%	n	n	n
COc1ccc(OC)c(C(=O)COC(=O)COc2ccccc2F)c1	x	x	x	n	x	x	x	x
Cc1ccc(N(C)S(=O)(=O)c2cc(-c3cnc(C4CC4)o3)ccc2C)cc1	n	100	n	n	20.5%	n	n	n
C=CCn1c(SCC(=O)NCc2ccc3c(c2)OCO3)nc2scc(-c3ccc(F)cc3)c2c1=O	n	n	n	n	x	x	x	x
COc1ccc(Cl)cc1NC(=O)CSc1nnc(Cc2ccc(C)cc2)c(=O)[nH]1	n	25	n	n	n	n	n	n
COc1ccccc1CNC(=O)CCC(=O)N1CCOc2ccc(Cl)cc21	n	n	n	n	x	x	x	x
Cc1ccc(Nc2ccc(S(=O)(=O)N3CCOCC3)cc2[N+](=O)[O-])c(C)c1	n	n	n	n	x	x	x	x
Cc1ccnc(N2CCCC(C(=O)Nc3cccc(C)c3C)C2)n1 (configuration not stated)	n	n	n	n	x	x	x	x
O=C(CCNC(=O)c1ccccc1Cl)Nc1ccc2c(c1)OCO2	n	n	n	n	x	x	x	x
Cc1cc(C)n(-c2nc3sc4c(c3c3nnc(SC(C)C)n23)CC(C)(C)OC4)n1	n	100	n	n	n	n	n	n
COc1ccc(-c2cn(-c3ccc(Br)cc3)c3[n+]2CCS3)cc1	n	n	n	n	x	x	x	x
COc1ccc(CCCc2nnc(SCC(=O)Nc3cccc(C)c3)o2)cc1	n	25	n	n	18%	n	n	n
